# Only some compounds are listed: those with a hit (about 12% of all), similar ones and a draw of the others.
# BAZ2B block – qHTS Assay for Inhibitors of BAZ2B; Potency, µM (top dose mostly 114 µM), for inactives: at the top dose activity change, negative = inhibition, most hits filed as inhibitors; AlphaScreen BAZ2B-H3K14Ac peptide displacement; 360,000 tested, 4.4% active; Bromodomain adjacent to zinc finger domain protein 2B (Homo sapiens), Q9UIF8; AID 504333, 2011; also: % is scaled to controls: 0 for no effect and ±100 for the full control effect; nearly all actives have a fitted effect of over 60% in size
#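 BAZ2B (50 nM) with biotin-H3(5-23)K14Ac peptide (50 nM) in PBS pH 7.4, 0.01% Tween-20, preformed 30 min, then compound 30 min at room temperature; top concentration 110uM. AlphaScreen streptavidin donor/nickel chelate acceptor beads (10 ug/mL final), 20 min dark, signal read.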
# HP1b chromo inh – HTS for Inhibitors of HP1-beta Chromodomain Interactions with Methylated Histone Tails | Chromobox protein homolog 1 (Homo sapiens), P83916 | AlphaScreen HP1-beta / biotin-H3K9me3 peptide binding | Potency, µM (titrated, usually from 114 µM), for the others: top-dose activity change, negative = inhibition, most hits filed as inhibitors | 390,000 tested, 0.56% active; also: nearly all actives have a fitted effect of over 70% in size
# Target sequence (P83916 whole entry, looked up): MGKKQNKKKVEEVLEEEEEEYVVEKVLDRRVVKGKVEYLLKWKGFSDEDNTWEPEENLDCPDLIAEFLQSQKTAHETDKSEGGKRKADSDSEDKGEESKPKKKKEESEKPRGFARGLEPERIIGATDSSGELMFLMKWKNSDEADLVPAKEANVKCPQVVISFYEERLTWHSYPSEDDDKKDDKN
#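 AlphaScreen: HP1-beta (50 nM) preformed 30 min with biotin-H3(1-18)K9me3 peptide (50 nM) in PBS pH 7.4, 0.01% Tween-20. Compound added for 30 min at RT, then streptavidin donor/nickel chelate acceptor beads (10 ug/mL) for 30 min.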
# Sfp PPTase inh – qHTS Assay for Inhibitors of Bacillus subtilis Sfp phosphopantetheinyl transferase (PPTase); Biochemical Sfp PPTase activity, qHTS; AID 1490, 2009; 310,000 tested, 3.5% active; Potency, µM, for the others: largest response in the series, negative = inhibition, actives largely listed as inhibitors;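 also: the enzyme is Sfp with the accession as filed and its product quenches rhodamine fluorescence; 0% = enzyme reaction without inhibitor and -100% = no enzyme wells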
#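 Step 1, compound plus 15 nM Sfp-PPTase, 15 min, room temperature. Step 2, add rhodamine-CoA (5 uM) and BHQ-2-YbbR (12.5 uM). Step 3, read 525/598 nm fluorescence at 0 and 30 min.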
# JMJD2A Tudor – qHTS Assay for Inhibitors of JMJD2A-Tudor Domain. 390,000 tested, 4.4% active. Lysine-specific demethylase 4A (Homo sapiens), O75164. Potency, µM (highest dose often 114 µM), for inactives: top-dose activity change, negative = inhibition, most hits filed as inhibitors. AlphaScreen JMJD2A-Tudor / H3K4me3 peptide binding; also: % is scaled to controls: 0 for no effect and ±100 for the full control effect; nearly all actives have a fitted effect of over 50% in size
# G9a inh – qHTS Assay for Inhibitors of Histone Lysine Methyltransferase G9a; Histone-lysine N-methyltransferase EHMT2 (Homo sapiens), Q96KQ7; G9a H3K9 monomethylation, AlphaScreen, 2 h; Potency, µM (titrated, usually from 102 µM), without a hit: at the top dose activity, negative = inhibition, most hits filed as inhibitors; 350,000 tested, 8.8% active; also: % is scaled to controls: 0 for no effect and ±100 for the full control effect; nearly all actives have a fitted effect of over 75% in size
# Target sequence (Q96KQ7 913-1193 limits assumed): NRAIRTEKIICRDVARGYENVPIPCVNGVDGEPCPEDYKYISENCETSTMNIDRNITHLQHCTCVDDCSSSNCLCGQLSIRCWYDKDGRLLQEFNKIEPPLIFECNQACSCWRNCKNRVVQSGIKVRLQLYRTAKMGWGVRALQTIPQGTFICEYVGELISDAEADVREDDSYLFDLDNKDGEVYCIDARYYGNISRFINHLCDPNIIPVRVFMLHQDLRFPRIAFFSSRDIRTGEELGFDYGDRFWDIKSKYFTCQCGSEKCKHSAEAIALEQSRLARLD
#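 AlphaScreen read-out: biotin-H3K9 peptide (500 nM) methylation by 20 nM enzyme with 20 uM SAM, 2 h at room temperature after 15 min compound preincubation; anti-monomethyl H3K9 antibody plus donor/acceptor beads, 10 min dark.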
# * = called active by the depositor; ? = inconclusive; nt = no result shown; [ ] = dose if it differs, or a comment. Calls follow the shape of the dose curve; as a rule, active = well fitted curve in the direction sought with a large enough effect; inconclusive = small, poorly fitted or top-dose-only effect, or another doubt; inactive = no such curve, though single readings can be large; an effect the other way counts as inactive or inconclusive. Potency is read from the fitted curve at half-maximal effect.
SMILES,BAZ2B block,HP1b chromo inh,Sfp PPTase inh,JMJD2A Tudor,G9a inh
COc1ccc(S(=O)(=O)NCCN2CCOCC2)c2ccccc12,-28.4%,14.5%,-8.4%,-23.6%,28.2µM*
Cc1ccsc1CN(C(=O)c1ccc(Br)cc1)C1CCS(=O)(=O)C1 (centres undefined),-11.6%,25.5%,nt,-7.6%,6.4%[59 µM]
COc1cc(OC)cc(C(=O)NC(=S)Nc2ccc3[nH]c(=O)[nH]c3c2)c1,9.5%,19.9%,4.7%,-26.3%,6.4%
COc1ccc(-c2nc(-c3ccccc3)c(-c3cc([N+](=O)[O-])ccc3C)[nH]2)cc1OC,44.7µM*,?,4.4%,-17.8%[11.4 µM],?
CCCC/C=C/C(NC(=O)c1cccs1)c1ccccc1 (centres undefined),nt,nt,10.8%,nt,nt
Cc1cccc(N=Nc2c(N)n[nH]c2N)c1,39.8µM*,-17.0%,5.4%,?,-11.6%
COc1cccc(C=NN2CCCCCC2)c1OC,nt,?,nt,56.2µM*,nt
COc1cc2cc(CN(Cc3nnnn3Cc3ccccc3)CC3CCCO3)c(=O)[nH]c2cc1OC (centres undefined),21.9%,32.9%,56.2µM*,-15.8%,0.0%[59 µM]
COc1ccc(-c2nc(S(=O)(=O)c3ccc(C)cc3)c(N3CCCC3)o2)cc1,-24.5%,79.4µM*,-19.6%,?,?
Nc1nc2c(F)cccc2s1,0.1%,24.5%,17.9%,-7.1%,1.5%
Cc1ccc(N2C(=O)c3ccccc3C2Nc2ccc(S(=O)(=O)N3CCCCC3)cc2)nc1 (centres undefined),0.7%,13.9%,2.4%,-28.9%,?
O=C1NC(=S)N(C(=O)c2ccc(F)cc2)/C1=C/c1ccccc1,44.7µM*,-35.4%,?,39.8µM*,10µM*
COCC(C)n1c(C)cc(C(=O)COC(=O)c2nc3nc(C)cc(C)n3n2)c1C (centres undefined),-10.1%,15.4%,13.9%,-15.4%,56.2µM*
Cc1cccc(C)c1Nc1c(-c2ccccc2F)nc2cccc(C)n12,?,?,nt,50.1µM*,17.8µM*
NC(=O)C1CCN(C2CC(=O)N(Cc3ccc(N4CCCC4=O)cc3)C2=O)CC1 (centres undefined),-9.3%,26.8%,0.8%,?,44.7µM*
N#Cc1nc(COc2ccccc2Cl)oc1N1CCCC1,12.6µM*,?,5.1%,?,7.94µM*
CC(=O)Nc1ccc(Nc2cc(C(C)C)nc3c(-c4ccccc4)c(C)nn23)cc1,-6.3%,79.2%,7.5%,-14.4%,3.3%
Cc1cccc(C)c1OCCCN1CCOCC1,-22.5%,-0.8%,-8.8%,-14.9%,35.5µM*
COc1ccc(CNC(=O)CN2C(=O)C(c3ccccc3)Oc3cccnc32)cc1 (centres undefined),-4.0%,8.7%,9.2%,-17.6%,-8.1%
N/N=C(\Cc1cscn1)c1ccc(O)cc1O,-13.8%,36.2%,-24.2%,-14.4%,10µM*
COc1cc(NC(=O)c2cc(C3CC3)nc3c2c(C)nn3-c2ccc(C)cc2)cc(OC)c1,17.0%[57.1 µM],55.5%,nt,0.3%,5.6%[59 µM]
O=C1c2ccccc2C(=O)C1(CO)c1ccc(OC(F)F)cc1,?,-19.2%,26.2%,-35.5%,-9.6%[59 µM]
CN(C)c1cncc(C(=O)O)c1,20.7%,29.8%,56.2µM*,-5.2%,53.7%
O=C(Nc1sc2c(c1C(=O)Nc1ccccc1Cl)CCCC2)c1ccccc1F,13.5%,29.6%,nt,14.2%,?
COc1ccccc1/C=C/C=N/n1c(C2CCCCC2)n[nH]c1=S,-33.8%,?,-3.5%,?,3.16µM*
Cc1ccc(Cn2c(SCC(=O)N/N=C/c3ccc(C)o3)nc3ccccc32)cc1,?,?,56.2µM*,-14.8%,?
CCc1ccc(Nc2n[n+](C)c(-c3ccncc3)s2)cc1,56.2µM*,-15.5%,79.4µM*,56.2µM*,nt
CCC1=C(c2cc(OC)c(OC)c(OC)c2)C2(CCCC2)C(=O)O1,-1.7%,52.7%,11.4%,6.3%,43.0%

# Source: PubChem BioAssay (National Center for Advancing Translational Sciences (NCATS))
